Screens: PubChem, National Center for Advancing Translational Sciences (NCATS)
Sampled rows, rich in hits. Any-hit rate of the full collection: about 8.1%.
ClpP mod – qHTS Assay for Activators of ClpP; ATP-dependent Clp protease proteolytic subunit (Bacillus subtilis (strain 168)), P80244; purified B. subtilis ClpP, FRET peptide cleavage, 20 min; Potency, µM (series often up to 57.5 µM), for inactives: at the top dose activity change, negative = active; hit rate 1.9% among 340,000; AID 651965, 2013; active means well fitted falling curve with a large enough effect; inconclusive means small, poorly fitted or top-dose-only effect; inactive means no such curve, though single readings can be large or run the other way; further: the source files actives as falling curves though it sought activators and does not explain the sign; nearly all actives have a fitted effect of over 65% in size
Target sequence (P80244 whole entry, looked up): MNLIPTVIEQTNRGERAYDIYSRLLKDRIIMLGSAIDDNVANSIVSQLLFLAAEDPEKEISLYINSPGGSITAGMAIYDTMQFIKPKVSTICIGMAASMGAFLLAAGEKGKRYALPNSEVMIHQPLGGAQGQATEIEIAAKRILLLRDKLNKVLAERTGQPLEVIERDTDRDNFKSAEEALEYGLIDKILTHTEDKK
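Buffer: 100 mM Tris/HCl pH8, 100 mM KCl, 0.05% low protease BSA, 2.5% glycerol, 0.01% Tween-20. ClpP 10 microg/mL final; 20 min RT; delta FRET normalized to ADEP and DMSO controls.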
Epigenetic reg – Quantitative High-Throughput Screen for Regulators of Epigenetic Control | murine LDR cells, GFP reporter derepression, 30 h | Potency, µM (series often up to 53.9 µM), for inactives: at the highest dose GFP activation, usual class: activators | hit rate 0.2% among 280,000; further: % of control where 0% means no effect; nearly all actives have a fitted effect of over 60% in size
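In this reporter-derepression format, murine cells bearing a silenced integrated CMV-GFP locus incubate with test compound (30 h, 37 C), then are washed and imaged; fluorescent objects of 20–120 um count as induced cells.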
VP16 counter – VP16 counterscreen qHTS for inhibitors of ROR gamma transcriptional activity; Drosophila S2 Gal4-VP16 UAS-luciferase, luminescence, 20 h; Potency, µM (doses to about 53.6 µM), inactives show at the top dose activity, negative = inhibition, hits mostly inhibitors; hit rate 3.5% among 310,000; AID 2546, 2010;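 further: Gal4-VP16 expression switched on by copper sulfate through the metallothionein promoter; on the % scale 0 is the no-effect control and ±100 the full control effect; nearly all actives have a fitted effect of over 50% in size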
PINK1 expr mod – A Quantitative High throughput Screen to Identify Chemical Modulators of PINK1 Expression; PINK1 immunofluorescence, high-content cytometry, 24 h; Potency, µM (highest dose often 76.6 µM), for the others: at the top dose activation (PINK1 increase), hits mostly activators; hit rate 0.2% among 410,000; AID 624263, 2012; active means well fitted activation curve with a large enough effect; inconclusive means small, poorly fitted or top-dose-only effect; cell line not stated here; further: % of control where 0% means no effect; nearly all actives have a fitted effect of over 65% in size
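A stable cell line was treated with compounds at 5 concentrations for 24 hours, with CCCP as control. PINK1 levels and mitochondrial localization were measured by immunofluorescence with mitochondrial, cell and nuclear markers after fixation, read by laser-scanning cytometry.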
Sfp inh – qHTS Assay for Inhibitors of Bacillus subtilis Sfp phosphopantetheinyl transferase (PPTase); 4'-phosphopantetheinyl transferase ffp (Bacillus subtilis), Q9F4F7; AID 1490, 2009; Potency, µM, inactives show largest response in the series, negative = inhibition, actives largely listed as inhibitors; hit rate 3.5% among 310,000; Biochemical Sfp PPTase activity, qHTS;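 further: the enzyme is Sfp with the accession as filed and its product quenches rhodamine fluorescence; 0% = enzyme reaction without inhibitor and -100% = no enzyme wells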
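Sfp 15 nM + cpd, 15 min RT; start w/ rhodamine-CoA 5 uM, BHQ-2-YbbR 12.5 uM (final); 50 mM Hepes pH 7.6, 10 mM MgCl2, 0.01% NP-40, 0.01% BSA; read 525/598 nm at 0 and 30 min.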
RORg inh – qHTS for inhibitors of ROR gamma transcriptional activity; AID 2551, 2010; Potency, µM (top dose mostly 53.6 µM), for the others: at the top dose activity change, negative = inhibition, hits mostly inhibitors; hit rate 5.4% among 310,000; Drosophila S2 Gal4-RORgamma UAS-luciferase reporter, 20 h; Nuclear receptor ROR-gamma (Mus musculus), P51450; further: on the % scale 0 is the no-effect control and ±100 the full control effect; nearly all actives have a fitted effect of over 60% in size
Target sequence (P51450 whole entry, looked up, the tested form may be a part): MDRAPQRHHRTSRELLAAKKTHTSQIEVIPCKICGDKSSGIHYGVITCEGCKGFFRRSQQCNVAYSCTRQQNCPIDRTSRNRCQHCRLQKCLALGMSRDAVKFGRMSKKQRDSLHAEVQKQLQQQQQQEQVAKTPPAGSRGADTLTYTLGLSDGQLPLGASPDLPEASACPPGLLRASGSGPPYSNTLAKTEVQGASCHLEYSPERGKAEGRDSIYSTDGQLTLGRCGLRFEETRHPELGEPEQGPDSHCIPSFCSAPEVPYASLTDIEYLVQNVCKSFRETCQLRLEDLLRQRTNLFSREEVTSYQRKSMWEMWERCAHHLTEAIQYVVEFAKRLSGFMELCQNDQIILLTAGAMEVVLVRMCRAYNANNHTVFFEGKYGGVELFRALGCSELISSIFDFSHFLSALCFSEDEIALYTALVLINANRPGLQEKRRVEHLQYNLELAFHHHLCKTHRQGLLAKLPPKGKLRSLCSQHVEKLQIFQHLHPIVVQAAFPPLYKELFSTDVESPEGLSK
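Stably transfected Drosophila Schneider cells are the test system, with ROR gamma fused to Gal4 and luciferase under UAS control; luminescence is read after 20 hr of 700 uM copper sulfate induction at ambient temperature.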
The depositor's hits bear a star; ? = inconclusive; . = no result shown; [ ] = remark or other dose. Unless noted, the call rests on the fitted dose curve; in most records, active means well fitted curve in the direction sought with a large enough effect; inconclusive means small, poorly fitted or top-dose-only effect, or another doubt; inactive means no such curve, though single readings can be large; an effect the other way counts as inactive or inconclusive. Potency means the concentration at half of the fitted maximal effect.

SMILES	ClpP mod	Epigenetic reg	VP16 counter	PINK1 expr mod	Sfp inh	RORg inh
CCSC1=N/C(=C\c2ccc3c(c2)OCO3)C(=O)S1	-2.0%	1.2%	11.0%	-2.4%	-22.6%	6.7%
CCSC1=C(C#N)C(c2ccccc2Cl)CC(=O)N1 (stereo not drawn)	1.5%	-0.2%	-2.2%	0.2%	-2.7%	?
Cc1cc(C)nc(/N=c2/ssnc2Cl)c1	-1.3%	-4.3%	?	0.5%	20µM*	20µM*
CCOc1ccc(CNC(=O)Cn2ncc3c(=O)oc4ccc(C)cc4c32)cc1	-1.6%	-0.8%	.	-1.6%	.	.
CC(C)CSC1=NSC2=NC(=O)/C(=C\c3cccs3)C(=N)N12	-1.2%	-1.0%	-14.8%	44.7µM*	22.7%	?
NC1=C(c2ccc(F)cc2)C(=O)CS1	-1.8%	1.5%	-9.4%	-2.0%	79.4µM*	-14.8%
CSc1ccc(-c2nc3ccc(C)cn3c2Nc2ccccc2C)cc1	3.55µM*	-0.1%	.	-1.0%	.	.
Cn1cc(S(=O)(=O)c2ccc(Cl)cc2)c(=O)c2cc(F)c(N3CCCCCC3)cc21	-16.5%	-1.2%	.	1.4%	.	.
O=C(NC(=S)N1CCCC1)c1cccc([N+](=O)[O-])c1	1.8%	.	0.708µM*	1.1%	1.5%	2µM*
COc1cccc(OC)c1OCc1cc(C2C3CCCC=C3C(C#N)=C(N)C2(C#N)C#N)c(C)cc1C (stereo not drawn)	-2.1%	-2.3%	1.5%	3.7%	56.2µM*	3.9%
COc1ccc(OC)c2sc(NC(=O)C3=COCCO3)nc12	3.9%	1.9%	2.7%	4.9%	1.4%	-2.9%
CN(C)c1cccc(C(=O)N2CCC(c3c[nH]c4ccccc34)(c3c[nH]c4ccccc34)CC2)c1	4.6%	-4.1%	.	-0.4%	.	.
Cc1nnc(NC(=O)CSc2nnc(-c3ccco3)o2)s1	.	-0.1%	5.01µM*	-0.8%	7.2%	1.58µM*
CNC(=S)NN(c1ccccc1)c1ccccc1	-2.1%	-1.1%	?	-3.7%[38.3 µM]	9.4%	17.8µM*
COc1ccc(CCCc2n[nH]c(=S)n2C)cc1C	0.0%	0.0%	-3.1%[10 µM]	0.4%	12.5%	5.01µM*
Cc1nc(C)c(C(=O)Nc2nc3c(C)cccc3s2)o1	-2.5%	-4.3%	18.7%	1.2%[38.3 µM]	50.1µM*	-32.9%
COc1cc(C(=O)Oc2ccc(Br)cc2C(=S)N2CCOCC2)cc(OC)c1OC	.	.	3.0%	2.6%	31.6µM*	58.0%
C=CCNC(=S)NCc1ccccc1OC	.	2.3%	?	1.2%	20.7%	11.2µM*
COC(=O)[C@@H](N)CS	-1.5%	-3.0%	?	-0.7%	11.2µM*	19.9%
NC(=O)c1c(NC(=O)C2CC=CCC2C(=O)O)sc2c1CCCCC2 (stereo not drawn)	-2.2%	.	.	-0.2%	35.5µM*	.
Cc1ccnn1CC(=O)N/N=C/c1cn[nH]c1-c1ccc(F)cc1	-0.1%	0.1%	?	3.7%	21.3%	14.1µM*
O=C(NCC(=O)N1CCCC(C(F)(F)F)C1)c1ccc(Oc2ccccc2)cc1 (stereo not drawn)	0.8%	.	12.6µM*	1.3%	13.0%	8.91µM*
CC(C)c1ccc(NC(=O)C(NS(=O)(=O)c2ccc3c(c2)CCC(=O)N3)c2ccccc2)cc1 (stereo not drawn)	-1.3%	-1.1%	.	-0.3%	.	.
CC(=O)N[C@@H](CC(C)C)C(=O)N[C@@H](CCCNC(=N)N)C(=O)N[C@@H](Cc1cnc[nH]1)C(=O)N[C@@H](Cc1ccc(O)cc1)C(=O)N[C@@H](CC(C)C)C(=O)N[C@@H](CC(N)=O)C(=O)N[C@@H](CC(C)C)C(=O)N[C@@H](CC(C)C)C(=O)N[C@H](C(=O)N[C@@H](CCCNC(=N)N)C(=O)N[C@@H](CCC(N)=O)C(=O)N[C@@H](CCCNC(=N)N)C(=O)N[C@@H](Cc1ccc(O)cc1)C(N)=O)[C@@H](C)O	.	.	4.2%	.	4.4%	-12.6%
Cc1cc(C(=O)Nc2ccccc2-c2nc(CNC(=O)c3cscn3)c(C)o2)c(C)o1	.	.	.	0.3%	.	.
SMILES	ClpP mod	Epigenetic reg	VP16 counter	PINK1 expr mod	Sfp inh	RORg inh
CCOC(=O)c1c(-c2ccco2)csc1NC(=O)CSc1nnc(N)s1	0.6%	0.2%	7.6%	-2.3%[38.3 µM]	25.1µM*	4.0%
Fc1ccc(C2=Nn3c(nnc3-c3ccco3)SC2)cc1	.	1.0%	37.1%	0.5%	?	29.8%
COc1ccc2nc(Nc3nc4cc5c(cc4s3)OCO5)sc2c1	12.6µM*	0.0%	11.2µM*	?	-3.7%	4.47µM*
COc1ccc2nc(N3CCOCC3)cc(C)c2c1	12.6µM*	0.0%	-21.0%	.	-5.5%	11.5%
O=C1C(O)=C(O)C(=O)c2ccccc21	4.7%	.	.	?	.	.
O=C(N/N=C/c1cc([N+](=O)[O-])ccc1O)c1ccncc1	1.5%	0.0%	4.0%	1.7%	4.1%	?
COC(=O)c1cccc(Nc2c(-c3ccc(SC)cc3)nc3nc[nH]n23)c1	-5.2%	-1.3%	.	1.1%	.	.
CC(=O)c1cccc(NC(=S)N2CCC(Cc3ccccc3)CC2)c1	.	-0.3%	-70.8%	-1.6%	12.1%	14.1µM*
COc1ccc(CNC(=O)c2ccc(NC(=O)N3CCSc4ncccc43)cc2)cc1	?	1.2%	.	2.9%	.	.
CCOC(=O)c1c(-c2ccc(C)o2)csc1NC(=O)CN(C)CC(=O)Nc1ccc(C)cc1	-5.9%	?	?	-0.9%	28.2µM*	12.6µM*
CC1OC(O[C@H]2CC[C@]3(C)C4C=C[C@]56OC[C@@]7(CC[C@@H](C)[C@H](C)C75)[C@H](O)C[C@@]6(C)[C@]4(C)CC[C@H]3C2(C)C)C(OC2OC(CO)C(O)C(O)C2OC2OCC(O)C(O)C2O)C(O)C1O (stereo partly drawn)	.	-1.9%	-20.9%	.	89.1µM*	1.78µM*
COc1cc2c(cc1OC)C1O[C@](CCCCN3C(=O)c4ccccc4C3=O)(C2)OC2=C1C(=O)c1ccccc1C2=O	.	.	-5.7%[10 µM]	.	-23.4%	31.0%[10 µM]
CCc1ccc(Nc2cc(C)nc3ncnn23)cc1	-0.6%	.	-1.6%	-1.2%	-2.9%	-15.8%[1.91 µM]
Cc1cccc2cc(C(c3nnnn3CC3CCCO3)N3CCOCC3)c(=O)[nH]c12 (stereo not drawn)	?	0.9%	-5.4%	0.9%	5.0%	-1.1%
Cc1ccc(C(=O)COC(=O)CCC(=O)Nc2ccc(Oc3cc(C)ccc3C(C)C)cc2)cc1	-0.8%	1.7%	.	1.1%	.	.
Cc1ccc(/C=C/C(=O)c2ccccc(=O)c2O)cc1C	-0.9%	?	3.55µM*	-2.5%	?	2.82µM*
CCOC(=O)CSc1nnc([C@H](Cc2ccccc2)NC(=O)OC(C)(C)C)o1	1.6%	0.0%	-2.7%	3.7%[38.3 µM]	0.0%	-6.9%
Cc1oc2cc(O)ccc2c(=O)c1-c1cnn(-c2ccccc2)c1	31.6µM*	-1.4%	-3.1%	2.8%	6.8%	?
O=C(OCc1cc(=O)n2nc(-c3cccs3)sc2n1)c1ccccc1Cl	-3.5%	2.9%	.	?	.	.
CC(=O)Nc1nc2ccccc2n1Cc1ccccc1C	-0.1%	-0.8%	3.16µM*	4.2%	5.4%	2µM*
CCN(CC(=O)Nc1c(F)cccc1F)C(=O)C1CCN(C(=O)c2ccc(Cl)cc2)CC1	-7.9%	.	.	3.0%	.	.
